The nature of assay [1]: Nuclear factor erythroid 2-related factor 2/antioxidant responsive element (Nrf2/ARE) small molecule agonists: qHTS cell viability counter screen in human keratinocytes (AID 1919968; active = well fitted curve in the direction sought with a large enough effect in the repeat runs; an effect the other way counts as inactive or inconclusive; also: nearly all actives have a fitted effect of over 55% in size; also: potency is read from the fitted curve at half-maximal effect). The method, boiled down: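 Parallel cytotoxicity read: KeratinoSens HaCaT cells, compound treatment 23 h, viability by CellTiter-Fluor fluorescence 1 h post-reagent.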
Assay [2] can be described thus: Nuclear factor erythroid 2-related factor 2/antioxidant responsive element (Nrf2/ARE) small molecule agonists: luciferase reporter gene qHTS assay in human keratinocytes (AID 1919969). Also: nearly all actives have a fitted effect of over 35% in size. Also: potency is read from the fitted curve at half-maximal effect.
Assay [3] addresses Gonadotropin-releasing hormone receptor (Homo sapiens) (UniProt P30968). As to the kind of experiment: Human gonadotropin-releasing hormone receptor (GnRHR) small molecule agonists, calcium flux assay in GnRHR-HEK293 cells (AID 1920063). Also: nearly all actives have a fitted effect of over 35% in size. The method, boiled down:
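Calcium flux, agonist mode, human GnRHR stably integrated in HEK293; dye 1 h at 37 C before compound; Ex/Em=480/540 kinetic read, 3 min; 15 concentrations, triplicate.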
Background: Calcium flux is commonly read through the fluorescence of an indicator in the cells.

Assay [4] addresses KiSS-1 receptor (Homo sapiens) (UniProt Q969F8). As to the kind of experiment: Human kisspeptin (KISS1R) small molecule agonists, calcium flux assay in KISS1R-HEK293 cells (AID 1920064; active = well fitted curve in the direction sought with a large enough effect in the repeat runs; an effect the other way counts as inactive or inconclusive). The method, boiled down:
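Triplicate 15-concentration series were applied to dye-loaded human KISS1R HEK293 cells, and agonist-evoked calcium fluorescence was captured for 3 min.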

The nature of assay [5]: G protein-coupled receptor (GPCR) small molecule agonists, calcium flux assay: HEK293 wild type cell line counter screen (AID 1920065). The method, boiled down:
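Non-specific calcium responders were flagged by adding DMSO-dissolved compounds to dye-loaded cells and reading 480/540 nm fluorescence each second for 3 min; ATP served as positive control.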

Assay [6] is described as follows: p53 small molecule agonists, cell-based qHTS assay with human liver microsomes (AID 1963577). The method, boiled down: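 Cells carrying a p53-responsive bla reporter were rested 5 h (37 C, 5% CO2) before compound transfer. Human liver microsomes plus NADPH, 0.5 mg/mL final apiece, supplied metabolism during the 16 h 37 C exposure.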
(In general: qHTS replaces the single test concentration by a dilution series.)

The nature of assay [7]: p53 small molecule agonists, cell-based qHTS assay with rat liver microsomes (AID 1963578). In short, it runs like this: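 Fluorescence from a beta-lactamase reporter under a p53 response element was measured after cells had been incubated 16 h at 37 C with test compound and rat liver microsomes plus NADPH (0.5 mg/mL final each).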
A short description of assay [8]: p53 small molecule agonists, cell-based qHTS assay with human liver microsomes: qHTS cell viability counter screen (AID 1963579). Also: nearly all actives have a fitted effect of over 45% in size. The method, boiled down: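 Seed p53RE-bla cells at 4,000 per well; incubate 5 h at 37 C; add compound, human liver microsomes and NADPH; incubate 16 h at 37 C; add CellTiter-Glo; after 30 min at room temperature, read luminescence.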
A short description of assay [9]: p53 small molecule agonists, cell-based qHTS assay with rat liver microsomes: qHTS cell viability counter screen (AID 1963580). Also: nearly all actives have a fitted effect of over 45% in size. In short, it runs like this: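 After the beta-lactamase ratio was read, CellTiter-Glo was added to the same wells and luminescence measured at 30 min; cells had been treated 16 h at 37 C with compounds, rat liver microsomes and NADPH (0.5 mg/mL final each).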

Assay [10] in a line: p53 small molecule agonists, cell-based qHTS assay: qHTS cell viability counter screen (AID 1963581). Also: nearly all actives have a fitted effect of over 45% in size. In short, it runs like this:
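Multiplexed with the reporter read, a CellTiter-Glo step (30 min, room temperature) gauges ATP-based viability of HCT-116 p53RE-bla cells after 16 h compound incubation at 37 C.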

The nature of assay [11]: p53 small molecule agonists, cell-based qHTS assay (AID 1963582; active = well fitted activation curve with a large enough effect in the signal ratio in the repeat runs, not every such curve was filed as active; the % refers to the signal ratio). The method, boiled down:
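Beta-lactamase reporter cells (p53RE-bla) treated with compounds for 16 h at 37 C; FRET substrate, 2 h, room temperature; fluorescence intensity.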

The target of assay [12] is 5-hydroxytryptamine receptor 2A (Homo sapiens) (UniProt P28223). The experiment in a line: 5-hydroxytryptamine receptor 2A (HTR2A) small molecule antagonists, cell-based qHTS assay (AID 1963586). Also: nearly all actives have a fitted effect of over 45% in size. In short, it runs like this:
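CHO cells stably expressing human HTR2A were plated for 18 h at 37 C, then loaded with calcium dye for 1 h. Compounds were preincubated 5 min at room temperature before DOI (4 nM solution) was added. Kinetic fluorescence was read for 3 min.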

For assay [13] the target is unchanged. The experiment in a line: 5-hydroxytryptamine receptor 2A (HTR2A) small molecule agonists, cell-based qHTS assay (AID 1963587). Also: nearly all actives have a fitted effect of over 30% in size. In short, it runs like this: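 CHO cells stably expressing human HTR2A, plated 18 h, loaded with calcium dye 1 h at 37 C. Agonist mode: compounds added and intracellular calcium fluorescence recorded kinetically for 2 min at 1 sec intervals.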

The target in assay [14] is Muscarinic acetylcholine receptor M1 (Homo sapiens) (UniProt P11229). The experiment in a line: Cholinergic receptor muscarinic 1 (CHRM1) small molecule antagonists, cell-based qHTS assay (AID 1963588). Also: nearly all actives have a fitted effect of over 40% in size. In short, it runs like this: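 Compounds were tested at 15 concentrations in three independent runs. Dye-loaded CHRM1-CHO cells were exposed 5 min at room temperature before stimulation by acetylcholine added at 50nM. Intracellular calcium was read kinetically on FDSS for 3 min.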

The target is the same in assay [15]. The experiment in a line: Cholinergic receptor muscarinic 1 (CHRM1) small molecule agonists, cell-based qHTS assay (AID 1963589). Also: nearly all actives have a fitted effect of over 35% in size. In short, it runs like this:
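qHTS, 15-point titration, 3 independent runs: compounds pin-transferred onto dye-loaded CHRM1-CHO cells (human M1), calcium fluorescence followed every second to detect agonism.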

The nature of assay [16]: cAMP Responsive Elements (CRE) small molecule agonists, cell-based qHTS assay (AID 1963590). The method, boiled down: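 Quantitative HTS for CRE agonists: HEK 293T CRE-bla cells, overnight plating, 3 h compound incubation at 37 C/5% CO2, then 2 h room-temperature LiveBLAzer B/G FRET substrate loading.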
A short description of assay [17]: cAMP Responsive Elements (CRE) small molecule antagonists, cell-based qHTS assay (AID 1963591; active = well fitted inhibition curve with a large enough effect in the signal ratio in the repeat runs, not every such curve was filed as active; the % refers to the signal ratio). In short, it runs like this: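 Fluorescence intensity from cleaved LiveBLAzer B/G substrate (2 h, room temperature) quantified CRE-bla activity in HEK 293T cells exposed 3 h to compound with 0.25 uM final NKH477.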
Assay [18] addresses Beta-2 adrenergic receptor (Homo sapiens) (UniProt P07550). As to the kind of experiment: Adrenergic beta2 receptor (ADRB2) small molecule antagonists, cell-based qHTS assay (AID 1963592). Also: series mostly up to about 92 µM; nearly all actives have a fitted effect of over 50% in size. In short, it runs like this:
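Assay format: CHO-ADRB2 cells, 18-20hr seeding at 37C/5% CO2, then compound plus 1nM isoproterenol agonist mix for 0.5hr RT. Homogeneous time-resolved fluorescence cAMP detection after 1hr, expressed as 665/615 nm ratio.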

Assay [19] has as its target D(2) dopamine receptor (Homo sapiens) (UniProt P14416). The experiment in a line: Dopamine D2 receptor (DRD2) small molecule agonists, cell-based qHTS assay (AID 1963594). Also: nearly all actives have a fitted effect of over 35% in size. In short, it runs like this:
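HEK293 cells stably expressing human DRD2, pre-treated with PDE inhibitor Ro20-1724 (0.1 mM final) and compound 10 min at room temperature, then stimulated with NKH477 (200nM […]) for 30 min. cAMP read by HTRF (665/620 nm).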

For assay [20] the target is unchanged. The experiment in a line: Dopamine D2 receptor (DRD2) small molecule antagonists, cell-based qHTS assay (AID 1963595; active = well fitted inhibition curve with a large enough effect in the signal ratio in the repeat runs, with a control signal flat; the % refers to the signal ratio). In short, it runs like this: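 Readout: HTRF cAMP, cAMP-d2 competing with cellular cAMP for anti-cAMP cryptate, read after 1 h. Cells: DRD2-HEK293. Conditions: 0.1 mM Ro20-1724, 12 nM quinpirole, 200 nM NKH477, 30 min RT.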

The record followed here is PubChem BioAssay (Tox21).

Records with an inconclusive call do not appear. Where a structure was tested more than once in an assay, its records may differ in their call. Calls of active or inactive are those of the source. Unless noted, calls follow the shape of the full dose curve.

Chain of Gonadotropin-releasing hormone receptor (Homo sapiens) (P30968 whole entry, looked up): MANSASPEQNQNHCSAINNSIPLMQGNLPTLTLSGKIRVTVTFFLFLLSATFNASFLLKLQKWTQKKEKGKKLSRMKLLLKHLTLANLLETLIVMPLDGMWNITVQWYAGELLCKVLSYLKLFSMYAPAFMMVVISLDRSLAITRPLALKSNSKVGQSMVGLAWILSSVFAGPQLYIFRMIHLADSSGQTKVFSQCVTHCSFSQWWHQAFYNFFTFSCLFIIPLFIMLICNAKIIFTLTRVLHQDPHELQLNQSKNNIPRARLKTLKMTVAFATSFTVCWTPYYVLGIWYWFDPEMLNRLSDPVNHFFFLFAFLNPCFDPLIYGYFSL
Chain of Muscarinic acetylcholine receptor M1 (Homo sapiens) (P11229 whole entry, looked up): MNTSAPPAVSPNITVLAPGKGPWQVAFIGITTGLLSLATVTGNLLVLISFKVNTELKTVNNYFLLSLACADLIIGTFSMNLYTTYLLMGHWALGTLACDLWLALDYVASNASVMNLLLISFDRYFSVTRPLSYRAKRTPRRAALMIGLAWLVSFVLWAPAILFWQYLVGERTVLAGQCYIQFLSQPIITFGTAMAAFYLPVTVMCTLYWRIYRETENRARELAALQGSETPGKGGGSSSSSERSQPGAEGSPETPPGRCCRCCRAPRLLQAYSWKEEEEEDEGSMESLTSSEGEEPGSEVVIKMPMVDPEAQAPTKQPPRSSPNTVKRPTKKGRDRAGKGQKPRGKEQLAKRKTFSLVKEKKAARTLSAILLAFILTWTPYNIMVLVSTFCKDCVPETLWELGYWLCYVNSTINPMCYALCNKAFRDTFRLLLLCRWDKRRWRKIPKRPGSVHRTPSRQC
Chain of D(2) dopamine receptor (Homo sapiens) (P14416 whole entry, looked up): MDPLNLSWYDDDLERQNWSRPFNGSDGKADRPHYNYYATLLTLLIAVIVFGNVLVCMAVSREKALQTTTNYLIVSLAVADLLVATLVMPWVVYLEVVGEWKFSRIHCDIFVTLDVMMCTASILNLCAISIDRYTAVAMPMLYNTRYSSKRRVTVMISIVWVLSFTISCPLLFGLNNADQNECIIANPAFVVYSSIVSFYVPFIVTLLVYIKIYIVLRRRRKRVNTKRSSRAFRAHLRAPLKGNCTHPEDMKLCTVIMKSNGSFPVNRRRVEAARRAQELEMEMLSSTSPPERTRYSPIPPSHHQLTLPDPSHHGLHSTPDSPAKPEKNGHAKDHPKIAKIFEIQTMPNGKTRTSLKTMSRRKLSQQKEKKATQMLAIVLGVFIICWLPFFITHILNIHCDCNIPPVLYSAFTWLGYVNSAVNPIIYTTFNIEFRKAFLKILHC
Chain of KiSS-1 receptor (Homo sapiens) (Q969F8 whole entry, looked up): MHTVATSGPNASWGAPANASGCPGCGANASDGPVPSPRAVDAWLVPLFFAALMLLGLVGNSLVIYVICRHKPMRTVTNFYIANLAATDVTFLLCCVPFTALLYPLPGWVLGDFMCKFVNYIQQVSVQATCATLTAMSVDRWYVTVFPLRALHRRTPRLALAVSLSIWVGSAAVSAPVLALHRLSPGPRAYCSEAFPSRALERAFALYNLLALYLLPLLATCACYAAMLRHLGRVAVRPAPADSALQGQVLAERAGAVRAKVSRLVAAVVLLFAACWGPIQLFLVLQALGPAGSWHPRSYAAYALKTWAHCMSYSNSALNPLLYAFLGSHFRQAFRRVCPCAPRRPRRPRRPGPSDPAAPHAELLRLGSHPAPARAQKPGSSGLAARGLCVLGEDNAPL
Chain of Beta-2 adrenergic receptor (Homo sapiens) (P07550 whole entry, looked up): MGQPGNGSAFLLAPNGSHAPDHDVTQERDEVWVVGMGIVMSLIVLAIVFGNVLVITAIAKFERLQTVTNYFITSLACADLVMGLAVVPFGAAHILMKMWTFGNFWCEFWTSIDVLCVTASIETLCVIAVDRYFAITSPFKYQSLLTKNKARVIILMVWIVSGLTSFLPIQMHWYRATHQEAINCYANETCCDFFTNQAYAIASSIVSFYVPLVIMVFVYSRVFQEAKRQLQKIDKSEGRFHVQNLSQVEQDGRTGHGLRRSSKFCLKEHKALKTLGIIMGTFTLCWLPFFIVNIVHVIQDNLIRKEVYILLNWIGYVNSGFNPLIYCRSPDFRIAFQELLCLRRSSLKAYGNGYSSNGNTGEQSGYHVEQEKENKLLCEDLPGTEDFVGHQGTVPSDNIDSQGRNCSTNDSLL
Chain of 5-hydroxytryptamine receptor 2A (Homo sapiens) (P28223 whole entry, looked up): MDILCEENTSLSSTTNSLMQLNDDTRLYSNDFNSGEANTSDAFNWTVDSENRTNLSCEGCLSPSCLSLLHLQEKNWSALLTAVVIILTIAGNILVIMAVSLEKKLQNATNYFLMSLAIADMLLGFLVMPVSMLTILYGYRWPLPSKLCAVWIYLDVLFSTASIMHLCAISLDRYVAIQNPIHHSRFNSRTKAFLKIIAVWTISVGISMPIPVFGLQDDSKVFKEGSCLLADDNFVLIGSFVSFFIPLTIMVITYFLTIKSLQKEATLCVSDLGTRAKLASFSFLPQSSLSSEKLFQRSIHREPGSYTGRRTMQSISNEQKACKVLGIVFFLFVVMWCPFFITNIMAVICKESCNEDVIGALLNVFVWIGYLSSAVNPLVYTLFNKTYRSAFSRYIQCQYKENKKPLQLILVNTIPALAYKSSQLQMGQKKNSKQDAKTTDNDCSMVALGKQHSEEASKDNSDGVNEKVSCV

For the molecule `c1ccc(-c2ccccc2)cc1`, the Potency entry in [1], in assay [2], in assay [3], in assay [4], in [5] and in assay [6] was “inactive” in each case. Besides, the Potency result in assay [7], in assay [8], in assay [9], in assay [10], in [11] and in assay [12] was “inactive” throughout. Moreover, the Potency result in assay [13], in assay [14], in assay [15], in [16], in assay [17] and in assay [18] was “inactive” in each case. Further, the Potency result in assay [19] and in assay [20] was “inactive” throughout.

For the molecule `NC(=O)OCCCc1ccccc1`, the Potency entry in assay [1], in assay [2], in assay [3], in assay [4], in assay [5] and in [6] was “inactive” each time. For the same molecule, the Potency entry in assay [7], in assay [8], in assay [9], in [10], in [11] and in assay [12] was “inactive” each time. In addition, the Potency result in assay [13], in assay [14], in assay [15], in assay [16], in [17] and in assay [18] was “inactive” each time. Further, the Potency entry in assay [20] is “inactive”.

`Clc1ccc(C(c2ccc(Cl)cc2)C(Cl)(Cl)Cl)cc1`: the Potency in assay [1] is 38.8 µM (active). In addition, the Potency entry in assay [2], in assay [3], in assay [4], in [5], in [6] and in [7] was “inactive” each time. Besides, the Potency result in assay [8], in [9], in assay [10], in assay [11], in assay [12] and in [13] was “inactive” each time. The Potency result in [14], in [15], in assay [16], in assay [17], in assay [18] and in [19] was “inactive” in each case. The Potency result in assay [20] is “inactive”.

As to `CCOC(=O)c1ccccc1C(=O)OCC`, the Potency entry in [1], in [2], in [3], in [4], in [5] and in assay [6] was “inactive” in each case. Further, the Potency result in assay [7], in [8], in [9], in assay [10], in assay [11] and in [12] was “inactive” each time. In addition, the Potency result in assay [13], in assay [14], in assay [15], in assay [16], in assay [17] and in [18] was “inactive” throughout. Moreover, the Potency entry in [19] and in [20] was “inactive” in each case.

In the case of `Brc1ccc(Oc2ccccc2)cc1`, the Potency result in assay [1], in assay [3], in assay [4], in assay [5], in assay [6] and in assay [7] was “inactive” each time. The Potency result in assay [8], in [9], in assay [10], in assay [11], in assay [12] and in assay [13] was “inactive” in each case. For the same molecule, the Potency entry in assay [14], in assay [15], in assay [16], in assay [17], in [18] and in assay [19] was “inactive” each time. The Potency entry in assay [20] is “inactive”. In assay [2], the Potency was 35.2 µM (active) and inactive.

Take `COC(=O)c1ccc(CBr)cc1`: the Potency result in [1], in assay [3], in [4], in [5], in assay [6] and in assay [7] was “inactive” each time. Besides, the Potency result in assay [8], in assay [9], in assay [10], in assay [11], in [12] and in assay [13] was “inactive” each time. For the same molecule, the Potency entry in assay [14], in [15], in assay [16], in assay [17], in [18] and in assay [20] was “inactive” throughout. The Potency in [2] was 6.19 µM (active).

For the molecule `CCc1ccccc1C`, the Potency entry in [1], in assay [2], in [3], in [4], in [5] and in assay [6] was “inactive” in each case. In addition, the Potency result in assay [7], in assay [8], in assay [9], in assay [10], in assay [11] and in assay [12] was “inactive” each time. Also, the Potency result in assay [13], in assay [14], in [15], in [16], in assay [17] and in [18] was “inactive” in each case. Also, the Potency entry in [19] and in [20] was “inactive” throughout.
